Source: PubChem BioAssay
DT40 TDP1 CPT – qHTS for Inhibitors of human tyrosyl-DNA phosphodiesterase 1 (TDP1): qHTS in cells in presence of CPT | chicken DT40 Tdp1-/-;hTDP1 cells + 20 nM CPT, ATP luminescence, 48 h | Potency, µM (titrated, usually from 46.2 µM), for inactives: top-dose activity change, negative = growth inhibition, actives largely listed as inhibitors | actives 12% (n = 420,000) | AID 686979, 2013; note: potency is the fitted concentration of half-maximal effect; nearly all actives have a fitted effect of over 55% in size
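Cell growth measured by CellTiter-Glo luminescence after a minimum 48 h, 37 C compound exposure with 20 nM CPT in Tdp1-knockout DT40 cells stably expressing hTDP1, seeded 400/well; qHTS titration format.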
TDP1 block – qHTS Assay for Inhibitors of Tyrosyl-DNA Phosphodiesterase (TDP1) | Tyrosyl-DNA phosphodiesterase 1 (Homo sapiens), Q9NUW8 | recombinant TDP1, AlphaScreen DNA substrate cleavage | Potency, µM (top dose mostly 130 µM), inactives show at the highest dose activity change, negative = inhibition, actives largely listed as inhibitors | actives 0.28% (n = 350,000) | AID 485290, 2010; note: potency is the fitted concentration of half-maximal effect; nearly all actives have a fitted effect of over 40% in size
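Here, a 5' biotin and 3' phosphotyrosine-FITC DNA oligonucleotide reports Tdp1 activity: intact substrate bridges AlphaScreen beads, while cleavage leaves a 3' phosphate and drops signal. All incubations at room temperature.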
Six1-Eya2 blk – qHTS Assay for Inhibitors of the Six1/Eya2 Interaction | AlphaScreen GST-Six1/His-Eya2 binding, biochemical; active compounds read low | activity change, % (concentration not given with the values) | actives 0.56% (n = 360,000); in the data active = activity change below about -65%; inconclusive = mostly about -30% to -63%
Target sequence (O00167 whole entry, looked up): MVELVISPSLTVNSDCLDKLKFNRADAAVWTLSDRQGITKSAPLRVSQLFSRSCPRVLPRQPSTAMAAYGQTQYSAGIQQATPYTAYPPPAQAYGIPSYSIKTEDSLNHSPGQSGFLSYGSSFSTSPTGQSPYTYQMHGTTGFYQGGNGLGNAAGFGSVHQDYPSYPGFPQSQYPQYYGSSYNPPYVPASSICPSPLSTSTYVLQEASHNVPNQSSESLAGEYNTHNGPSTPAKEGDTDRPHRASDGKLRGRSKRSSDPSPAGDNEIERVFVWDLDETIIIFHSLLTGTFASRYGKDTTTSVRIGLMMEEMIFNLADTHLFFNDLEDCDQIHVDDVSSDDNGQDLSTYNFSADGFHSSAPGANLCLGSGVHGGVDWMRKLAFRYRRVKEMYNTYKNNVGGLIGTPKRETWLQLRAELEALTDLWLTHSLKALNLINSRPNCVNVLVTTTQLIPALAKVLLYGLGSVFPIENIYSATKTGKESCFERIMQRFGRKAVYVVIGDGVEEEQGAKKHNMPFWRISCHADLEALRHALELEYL
Target sequence (Q15475 whole entry, looked up): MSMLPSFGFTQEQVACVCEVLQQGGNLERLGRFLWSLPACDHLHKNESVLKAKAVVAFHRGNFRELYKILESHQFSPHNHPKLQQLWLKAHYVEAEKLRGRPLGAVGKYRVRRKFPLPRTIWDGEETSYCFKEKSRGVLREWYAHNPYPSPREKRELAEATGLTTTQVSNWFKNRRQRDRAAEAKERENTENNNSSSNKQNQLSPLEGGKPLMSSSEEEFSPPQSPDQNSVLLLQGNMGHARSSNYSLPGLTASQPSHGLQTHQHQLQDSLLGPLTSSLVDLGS
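Compounds are tested against tagged Six1 and Eya2 proteins bridged by glutathione donor and nickel acceptor beads; after a one-hour incubation at 37 °C without light, AlphaScreen emission is recorded.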
CtBP-E1A inh – qHTS Assay for Inhibitors of the CtBP/E1A Interaction. activity change, % (concentration not given with the values). actives 0.49% (n = 340,000). AlphaScreen GST-E1A/His-CtBP binding, 1536-well; active compounds read low. CtBP / adenovirus E1A interaction (AlphaScreen); in the data active = activity change below about -65%; inconclusive = mostly about -30% to -63%
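Protein mix (5X: 125 nM each GST-E1A, His-CtBP) was incubated with pinned compound 2 h at 37 deg C in dark, in 50 mM Tris pH 8.0 buffer with 300 mM NaCl. Glutathione donor and nickel acceptor beads followed; AlphaScreen signal read after 1 h.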
DT40 TDP1 no CPT – qHTS for Inhibitors of human tyrosyl-DNA phosphodiesterase 1 (TDP1): qHTS in cells in absence of CPT; Potency, µM (highest dose often 46.2 µM), for the others: at the highest dose activity change, negative = growth inhibition, most hits filed as inhibitors; actives 15% (n = 420,000); DT40 Tdp1-/- hTDP1 cells, no CPT, ATP luminescence, 48 h; note: potency is the fitted concentration of half-maximal effect; nearly all actives have a fitted effect of over 55% in size
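Seeded 400 DT40-hTDP1 cells/well (vehicle DMSO, no 20 nM CPT); pinned compounds; ≥48 hr at 37 °C; CellTiter-Glo luminescence as viability measure.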
IL1B secr inh – qHTS for Inhibitors of Inflammasome Signaling: IL-1-beta AlphaLISA Primary Screen. activity change, % at 57.5 µM. THP-1 LPS/ATP IL-1B secretion, AlphaLISA, 16 h; active compounds read low. actives 4.7% (n = 360,000). AID 743279, 2014; in the data active = activity change below about -50%; inconclusive = mostly about -30% to -49%
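Secreted IL-1B measured by AlphaLISA bead assay after 16 h compound exposure of THP-1 cells; compounds (final up to 57.5 uM) added 1 h before LPS (250 ng/mL) and ATP (1.25 mM) stimulation; lower signal means less secretion.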
* = called active by the depositor; ? = inconclusive; nt = no result shown; [ ] = another dose, or the depositor's remark. Sampled rows, rich in hits. Any-hit rate of the full collection: about 18%. Unless noted, calls come from the whole dose curve; as a rule, active = well fitted curve in the direction sought with a large enough effect; inconclusive = small, poorly fitted or top-dose-only effect, or another doubt; inactive = no such curve, though single readings can be large; an effect the other way counts as inactive or inconclusive. % is set by controls: 0 for no effect and ±100 for the full control effect.

SMILES	DT40 TDP1 CPT	TDP1 block	Six1-Eya2 blk	CtBP-E1A inh	DT40 TDP1 no CPT	IL1B secr inh
CC1=C(C(=O)Nc2ccccc2)C(c2ccccc2C)n2ncc(C(=O)Nc3ccccc3)c2N1 (stereo unspecified)	?	0.0%	nt	nt	-74.3%	nt
COc1ccc(OC)c(/C=N\NC(=O)c2ccc(=O)n(C)c2)c1	1.1%	2.7%	-2.3	-14.2	5.2%	25.6
Cc1ccc(-n2c(=O)[nH]c3c(C(N)=O)nc(C(C)C)nc32)cc1	-25.7%	nt	4.2	0.0	?	69.8
Cc1ccc(S(=O)(=O)N2CCC(=O)N(C(COCc3ccc(C(F)(F)F)cc3)C(C)C)CC2)cc1 (stereo unspecified)	16.4µM*	3.9%	3.8	-0.1	11.6µM*	-24.0
O=C1C(c2ccnc3ccccc23)=C(O)c2ccccc21	13µM*	2.4%	-9.3	-1.3	11.6µM*	23.1
O=C(OCC1CCNCC1)c1ccc2c(c1)OCO2	6.3%	nt	1.5	10.0	-19.4%	1.0
CN(C)S(=O)(=O)c1ccc2c(c1)N(CC(=O)Nc1ccc(OC(F)(F)F)cc1)C(=O)CS2	16.4µM*	0.0%	nt	nt	?	nt
Nc1[nH]c(=O)nc(Nc2ccccc2)c1N=O	?	nt	?	-65.8*	-14.2%	27.2
CC(C)(C)NC[C@H](O)COc1cccc2c1CCC(=O)N2	nt	10.3%[21 µM]	nt	nt	nt	nt
COc1ccc(CCNCc2csc3nc4ccccc4n23)cc1OC	11.6µM*	6.8%	11.6	2.3	9.2µM*	-7.1
CCCc1nc2ccccc2c(=O)n1-c1c(C)n(C)n(-c2ccccc2)c1=O	25.9µM*	2.2%	-3.8	-0.4	18.4µM*	30.8
Clc1cccc(-c2cc3nc4c(c(NCc5ccco5)n3n2)CCCC4)c1	20.6µM*	9.2%	-1.6	9.4	11.2µM*	-95.8*
COc1ccccc1N1CCN(C(=O)c2c(-c3c(F)cccc3Cl)noc2C)CC1	23.1µM*	2.5%	16.9	0.0	13µM*	44.6
CCN1CCc2c(OCC(=O)N3N=C(c4cccs4)CC3c3ccc(F)cc3)cccc2C1=O (stereo unspecified)	20.6µM*	3.2%	-17.1	-12.2	18.4µM*	-57.3*
O=C1CC(/C=C/c2ccc(Cl)cc2)=Nc2ccccc2N1	?	4.6%	-13.2	-7.4	14.6µM*	-93.8*
COc1ccc(CNC(=O)C(C)N(C)Cc2cccc(F)c2)cc1 (stereo unspecified)	?	nt	24.2	nt	-26.0%	-13.6
CN=c1scc(-c2cccs2)n1/N=C/c1ccccc1O	?	2.3%	-19.2	-17.8	23.1µM*	-3.2
CC(Nc1cc(N2CCN(S(C)(=O)=O)CC2)ccc1[N+](=O)[O-])c1ccccc1 (stereo unspecified)	?	11.0%	-5.4	-0.4	16.4µM*	-52.0*
Cc1c(Cl)cccc1NC(=O)CNS(=O)(=O)c1cccs1	-4.3%	6.6%	nt	nt	-2.9%	nt
Cc1ccc2ccc(C(Nc3ccccc3)c3ccc(C(C)C)cc3)c(O)c2n1 (stereo unspecified)	14.6µM*	nt	-1.6	0.0	11.6µM*	69.2
CC(C)=CCC/C(C)=C/CC/C(C)=C/CC/C=C(\C)CC/C=C(\C)CCC=C(C)C	-2.6%	nt	nt	nt	-25.4%	nt
O=C1C(=O)c2ccccc2C(O)=C1c1ccccc1F	-23.9%	2.9%	6.7	5.4	?	-0.1
CCOc1ccc(S(=O)(=O)N2CCOCC2)cc1NC(=O)CN1C(=O)NC2(CCCC2)C1=O	?	-2.9%[0.505 µM]	3.0	-4.0	-20.5%	-8.4
CC1=NN(c2nc(-c3ccccc3)cs2)C(=O)C1N=Nc1ccccc1 (stereo unspecified)	?	2.7%	-8.1	-16.7	14.6µM*	2.5
CC(C)C1C(=O)N(Cc2cn(Cc3ccco3)nn2)CCS(=O)(=O)N1Cc1ccc(-c2ccc(Cl)c(Cl)c2)cc1 (stereo unspecified)	4.61µM*	nt	-2.0	-18.8	3.26µM*	-22.7
SMILES	DT40 TDP1 CPT	TDP1 block	Six1-Eya2 blk	CtBP-E1A inh	DT40 TDP1 no CPT	IL1B secr inh
CC(=O)c1ccc(-c2ccc(C(=O)N3CCCc4ccccc43)o2)cc1	?	1.2%	-18.7	19.2	?	?
CNC(=O)c1ccccc1NC(=O)c1cccc(S(=O)(=O)N2CCC(C)CC2)c1	20.6µM*	5.4%	-4.6	-15.5	16.4µM*	-3.5
CCS(=O)(=O)N1N=C(c2ccc(NS(C)(=O)=O)cc2)CC1c1ccccc1 (stereo unspecified)	-5.5%	3.0%	-10.4	-1.1	-17.9%	-5.8
Oc1ccccc1C=NNc1nc2ccccc2s1	0.0651µM*	nt	-8.4	3.9	0.0517µM*	?
Cc1cccc2nc(CSc3ccccc3N)cn12	-9.4%	nt	1.8	0.7	?	31.6
CCOC(=O)[C@]12CCCC=C1N(Cc1ccccc1)C(=O)[C@H](CC(=O)N1CCCC1)C2	-16.6%	nt	10.8	0.0	?	4.7
CC1c2ccccc2N(S(=O)(=O)c2ccccc2)C1C (stereo unspecified)	?	nt	10.7	20.6	23.1µM*	31.8
COc1ccc(CNC/C=C/c2ccccc2)cc1	?	5.0%	1.3	nt	?	-14.1
O=C1[C@@H]2[C@@H]3C[C@@H]([C@H]4ON=C(c5ccc(Cl)cc5Cl)[C@@H]34)[C@@H]2C(=O)N1C1CCCCC1	?	0.0%	2.3	20.7	?	-55.4*
Cc1ccc(NC(=O)Cn2cc3c(n2)CCCC3)c(Cl)c1	-19.2%	2.5%	nt	nt	?	nt
COc1ccc(C2/C=C\CN(C(=O)c3ccccc3)[C@H](Cc3ccccc3)C(=O)N2Cc2ccc(F)cc2)cc1 (stereo partly specified)	20.6µM*	0.0%	-4.1	nt	14.6µM*	4.1
Cc1ccc(S(=O)(=O)c2nc(-c3ccco3)oc2SCC(=O)c2ccc(Cl)cc2)cc1	?	0.0%	nt	nt	?	nt
COc1ccccc1CNc1nc(-c2ccco2)nn1S(C)(=O)=O	?	-2.6%	nt	nt	?	nt
O=S(=O)(c1cccs1)N1CCN(CCOc2ccc(Cl)cc2)CC1	?	-0.3%[56.1 µM]	-0.8	0.6	?	-59.1*
COCC(=O)N1CCC2(CCN(Cc3cc(C(F)(F)F)cc(C(F)(F)F)c3)CC2)CC1	-0.5%	nt	nt	nt	?	nt
Cc1occc1C(=O)N/N=C/C(Br)=C\c1ccccc1	18.4µM*	6.2%	-9.4	0.0	11.6µM*	?
O=C(NC1CCCC1)C(c1ccccn1)N(C(=O)c1csnn1)C1CCCCC1 (stereo unspecified)	20.6µM*	0.0%	1.1	-0.4	?	37.5
